Reference: PubChem BioAssay (NCATS)
Records with an inconclusive call do not appear. Activity calls are given as the source filed them. Unless noted, calls follow the shape of the dose curve; as a rule, active = well fitted curve in the direction sought with a large enough effect; inconclusive = small, poorly fitted or top-dose-only effect, or another doubt; inactive = no such curve, though single readings can be large; an effect the other way counts as inactive or inconclusive.

Tests used:
[1] = biological target: Mitogen-activated protein kinase 10 (Mus musculus) (UniProt Q61831); assay: JNK3 AlphaScreen Assay (AID 530; active = well fitted curve in either direction with a large enough effect, not every such curve was filed as active)
Method in brief: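 HepG2 lysate (IL-1b/TNFa pre-activated) + biotin-GST-cJun 1-79 + anti-pSer73 cJun; cpd titration, 15 min RT; ATP 10 uM start; Tris pH 7.6, MgCl2, DTT, vanadate; beads in EDTA buffer; AlphaScreen.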

[2] = biological target: Cytochrome P450 3A4 (Homo sapiens) (UniProt P08684); assay: qHTS Assay for Activators of Cytochrome P450 3A4 (AID 885)
Method in brief: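 Activators are scored by enhanced luminescence from CYP3A4 conversion of luciferin-PPXE (25uM, equal to KM) to luciferin, after 60 min at RT with an NADPH-regenerating system.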

[3] = biological target: Ubiquitin carboxyl-terminal hydrolase 1 (Homo sapiens) (UniProt O94782); assay: Inhibitors of USP1/UAF1: Pilot qHTS (AID 504865)
Method in brief: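 Deubiquitinase activity followed as kinetic rhodamine fluorescence release from 150 nM Ub-Rho. 1 nM USP1/UAF1 with compound, after 15 min room-temperature preincubation, in HEPES pH 7.8 buffer containing TCEP, EDTA, BSA and Tween-20.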

[4] = KB-3-1 Cancer Cell Toxicity qHTS against the NCATS CANVASS Library (AID 1347366)
Method in brief: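 CellTiter-Glo luminescence measured viability after 72 h at 37C. KB-3-1 cells were seeded at 500 per well in DMEM/10% FBS.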

[5] = qHTS for ATAD5 Agonist screened against the NCATS CANVASS Library (AID 1347367)
Method in brief: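 Genotoxicity via ATAD5-luciferase luminescence after 16 h compound exposure (11-point series) at 37C in HEK293T-ATAD5 cells. CellTiter-Fluor viability read precedes the luminescence read; MMS serves as positive control.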

[6] = MCF7 Cancer Cell Toxicity qHTS against the NCATS CANVASS Library (AID 1347369)
Method in brief: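 Cytotoxicity was measured as CellTiterGlo luminescence (ATP) after 72 h at 37 °C. The cells were MCF7 at 500 per well, with an 11-point compound concentration series.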

[7] = J3T Cancer Cell Toxicity qHTS against the NCATS CANVASS Library (AID 1347371)
Method in brief: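 Dog glioma J3T, 500 cells/well; cpd 11-pt qHTS; 72 hr, 37C/5% CO2; CellTiterGlo ATP luminescence readout.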

[8] = biological target: Nuclear receptor subfamily 1 group I member 3 (Homo sapiens) (UniProt Q14994); assay: qHTS for Constitutive Androstane Receptor (CAR) Antagonist screened against the NCATS CANVASS Library (AID 1347372)
Method in brief: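 Luminescence readout (ONE-Glo, 30 min RT) of CYP2B6-2.2kb reporter in HepG2-hCAR cells after 24hr, 37C treatment with compound against 50 nM CITCO; CellTiter-Fluor viability read beforehand.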

[9] = biological target: Nuclear receptor subfamily 1 group I member 3 (Homo sapiens) (UniProt Q14994); assay: qHTS for Constitutive Androstane Receptor (CAR) Agonist screened against the NCATS CANVASS Library (AID 1347373)
Method in brief: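 Luciferase read-out (ONE-Glo, 30 min RT) of CYP2B6-2.2kb promoter activity in double-stable HepG2-hCAR cells after 24hr compound exposure with 1.5uM PK11195 present; viability measured first by CellTiter-Fluor.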

[10] = 10-beta competent E. coli microbial cell viability qHTS against the NCATS CANVASS Library (AID 1347376)
Method in brief: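 Luminescence from BacTiter-Glo ATP detection served as the viability read-out; bacteria (0.2 OD) had been incubated overnight at 37C with pin-transferred compounds at 11 concentrations.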

[11] = DH5-alpha competent E. coli microbial cell viability qHTS against the NCATS CANVASS Library (AID 1347377); details: outcome: at 46.1 µM (top of the series)
Method in brief: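 Luminescent ATP read-out (BacTiter-Glo, 20 min RT) after overnight 37C culture of DH5-alpha E. coli with compounds; daunomycin control at 0.2 nM–9.2 uM final.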

[12] = qHTS for Inflammasome Signaling Inhibitors: IL-1-beta AlphaLISA screen against the NCATS CANVASS Library (AID 1347379)
Method in brief: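 THP-1, 1 hr compound pre-incubation, then LPS 250 ng/mL + ATP 1.25 mM (final); 16 hr total with compound; IL-1B AlphaLISA, ex 680/em 615 nm; 11-point qHTS, up to 57.5 uM final.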

[13] = Inflammasome Signaling qHTS Counterscreen: IL-1-beta AlphaLISA counterscreen against the NCATS CANVASS Library (AID 1347381)
Method in brief: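 Here, no cellular stimulation occurs; compounds in an 11-point series meet 4 pg purified IL-1-beta directly. Bead-based AlphaLISA detection follows (1 h acceptor/antibody, then 30 min donor, dark, room temperature), with excitation at 680 nm.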

[14] = qHTS for Activators of p53 Stress Response Pathway screened against the NCATS CANVASS Library (AID 1347388)
Method in brief: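 p53RE-bla HCT-116 cells (4000/well) were pre-incubated for 5 h, then treated with compound (11 points) for 16 h at 37C. After 2 h with CCF4, the 460/530 nm ratio gave reporter activation; CellTiter-Glo measured viability.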

[15] = qHTS for activators of dead-cell proteases activity screened against the NCATS CANVASS Library (AID 1347392)
Method in brief: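 HepG2, 2000 cells/well, 18 h attach; cpd 11-pt, 5 h 37C 5% CO2; CytoTox-Glo (AAF-aminoluciferin) 15 min RT; luminescence read.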

[16] = Vero-766 cells viability qHTS against the NCATS CANVASS Library: Counterscreen for Zika virus inhibition assay (AID 1347394)
Method in brief: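 CellTiter Glo luminescence measured cytotoxicity after 72 h at 37C in uninfected Vero 766 cells, plated at 1000 cells/well. Compounds were applied in an 11-point series. Wells without cells defined 100% inhibition.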

[17] = qHTS for inhibitors of Wild type Zika virus screened against the NCATS CANVASS Library (AID 1347396)
Method in brief: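 Protection against wild-type Zika cytopathic effect is measured in African green monkey Vero 766 cells exposed to an 11-point compound series. Surviving cells are quantified by CellTiter Glo luminescence after 72 h.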

[18] = Redox Reaction Profiling qHTS: Assay Interference Panel against the NCATS CANVASS Library (AID 1347401)
Method in brief: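 Fluorescence read-out (525 nm excitation, 598 nm emission) at time zero and after 15 min in the dark tracked resorufin formation. Mix: 5 uM resazurin, 200 uM DTT, HEPES pH 7.3 buffer with NaCl.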

[19] = Validation of Assay for Modulators of Lamin A Splicing (AID 1459; active = well fitted curve in the direction sought with a large enough effect in the signal ratio; the % refers to the signal ratio)
Method in brief: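 Splicing correction read as GFP (500-530 nm) over DsRed2 (575-640 nm) object intensity after 48 h compound exposure of reporter HeLa S3 clones (600 cells/well, 2% FBS medium); ancitabine and cycloheximide titrations, 0.5% DMSO as vehicle.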

[20] = biological target: Endonuclease 4 (Escherichia coli (strain K12)) (UniProt P0A6C1); assay: Counterscreen for APE1 Inhibitors: qHTS Validation Assay for Inhibitors of Endonuclease IV (AID 1708)
Method in brief: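 Read-out: fluorescence rise (ex 525/em 598 nm) from incision of a TAMRA/BHQ-2 double-stranded THF abasic-site substrate (50 nM), measured kinetically; third-minus-first read difference gave reaction progress. Enzyme 2 nM.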

Measured: Potency

Ubiquitin carboxyl-terminal hydrolase 1 (Homo sapiens), sequence (O94782 whole entry, looked up): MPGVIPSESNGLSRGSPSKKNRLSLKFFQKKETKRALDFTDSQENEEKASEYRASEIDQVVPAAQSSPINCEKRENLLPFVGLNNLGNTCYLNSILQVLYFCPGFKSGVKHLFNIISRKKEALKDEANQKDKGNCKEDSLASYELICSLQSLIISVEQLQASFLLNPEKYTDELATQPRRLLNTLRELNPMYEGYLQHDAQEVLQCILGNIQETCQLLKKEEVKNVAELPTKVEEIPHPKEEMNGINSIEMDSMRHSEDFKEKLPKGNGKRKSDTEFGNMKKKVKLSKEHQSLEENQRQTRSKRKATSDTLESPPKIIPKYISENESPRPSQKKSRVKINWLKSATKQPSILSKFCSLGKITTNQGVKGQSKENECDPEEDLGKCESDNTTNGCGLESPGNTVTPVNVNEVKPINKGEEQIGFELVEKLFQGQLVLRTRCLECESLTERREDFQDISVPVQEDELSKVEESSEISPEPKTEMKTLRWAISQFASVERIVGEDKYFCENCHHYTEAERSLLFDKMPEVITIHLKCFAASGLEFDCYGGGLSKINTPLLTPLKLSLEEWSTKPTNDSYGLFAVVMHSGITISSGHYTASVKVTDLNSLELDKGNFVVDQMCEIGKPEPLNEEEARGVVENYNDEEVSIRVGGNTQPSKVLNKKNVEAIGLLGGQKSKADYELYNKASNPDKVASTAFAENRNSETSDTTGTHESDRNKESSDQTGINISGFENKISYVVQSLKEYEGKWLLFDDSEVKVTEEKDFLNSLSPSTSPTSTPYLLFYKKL
Nuclear receptor subfamily 1 group I member 3 (Homo sapiens), sequence (Q14994 whole entry, looked up): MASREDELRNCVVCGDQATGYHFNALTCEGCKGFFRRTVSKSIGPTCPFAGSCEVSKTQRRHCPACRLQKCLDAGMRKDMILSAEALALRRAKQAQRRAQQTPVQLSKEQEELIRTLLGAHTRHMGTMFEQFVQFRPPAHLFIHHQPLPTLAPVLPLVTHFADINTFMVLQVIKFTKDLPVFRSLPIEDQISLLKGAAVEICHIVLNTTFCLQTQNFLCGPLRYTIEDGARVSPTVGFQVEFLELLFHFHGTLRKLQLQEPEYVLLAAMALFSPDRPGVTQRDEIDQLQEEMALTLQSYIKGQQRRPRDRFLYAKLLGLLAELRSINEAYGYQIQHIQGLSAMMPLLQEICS
Cytochrome P450 3A4 (Homo sapiens), sequence (P08684 whole entry, looked up): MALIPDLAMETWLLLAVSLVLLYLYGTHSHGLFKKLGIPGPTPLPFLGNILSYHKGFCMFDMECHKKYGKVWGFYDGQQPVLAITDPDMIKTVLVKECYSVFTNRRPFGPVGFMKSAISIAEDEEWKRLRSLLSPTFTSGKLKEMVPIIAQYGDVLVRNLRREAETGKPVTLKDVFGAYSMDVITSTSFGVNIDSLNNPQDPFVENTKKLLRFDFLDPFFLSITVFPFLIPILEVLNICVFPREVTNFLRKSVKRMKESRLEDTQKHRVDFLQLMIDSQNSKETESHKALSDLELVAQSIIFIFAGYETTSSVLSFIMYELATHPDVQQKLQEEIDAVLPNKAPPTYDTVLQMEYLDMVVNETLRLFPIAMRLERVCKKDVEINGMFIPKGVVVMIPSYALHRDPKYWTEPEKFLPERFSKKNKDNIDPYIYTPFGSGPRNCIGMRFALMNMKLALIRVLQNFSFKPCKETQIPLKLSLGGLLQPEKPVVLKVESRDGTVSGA

CN(C)Cc1c[nH]c2ccccc12
inactive: [1] | [2] | [3] | [4] | [5] | [6] | [7] | [8] | [9] | [10] | [11] | [12] | [13] | [14] | [15] | [16] | [17] | [18]

CC(=O)OCC1=C(C(=O)[O-])N2C(=O)[C@@H](NC(=O)CCC[C@@H](N)C(=O)[O-])[C@H]2SC1.[Zn+2]
inactive: [19] | [20]

NCCc1ccccc1
inactive: [4] | [5] | [6] | [7] | [8] | [9] | [10] | [11] | [12] | [13] | [14] | [15] | [16] | [17] | [18]

CN[C@H](CC(C)C)C(=O)N[C@H]1C(=O)N[C@@H](CC(N)=O)C(=O)N[C@H]2C(=O)N[C@H]3C(=O)N[C@H](C(=O)N[C@H](C(=O)O)c4cc(O)cc(O)c4-c4cc3ccc4O)[C@H](O)c3ccc(c(Cl)c3)Oc3cc2cc(c3O[C@@H]2O[C@H](CO)[C@@H](O)[C@H](O)[C@H]2O[C@H]2C[C@](C)(N)[C@H](O)[C@H](C)O2)Oc2ccc(cc2Cl)[C@H]1O
inactive: [20]

CN1C2CCC1CC(OC(=O)C(CO)c1ccccc1)C2 (stereo not given)
inactive: [19]

Cc1ccccc1O
inactive: [1]

CC(C)COC(=O)OCN1C(=O)CN(CCN2CC(=O)N(COC(=O)OCC(C)C)C(=O)C2)CC1=O
inactive: [2]

CC(=O)[C@H]1CC[C@H]2[C@@H]3CCC4=CC(=O)CC[C@]4(C)[C@H]3CC[C@]12C
inactive: [3]
